Measurements taken from the supplement of paper PMC10849652.
Of roughly 7,900 targets only a part is listed; those with a hit were picked by preference. About 0.6% of all pairs of compound and target were hits.

What follows are targets tested with Cc1cc(Nc2cc(N3CCN(C)CC3)nc(Sc3ccc(NC(=O)C4CC4)cc3)n2)n[nH]1 [tozasertib] (assay: log2 fold change, soluble protein after heating vs DMSO (PISA); higher = thermal stabilisation; K562 cells, 10 uM, 30 min; active = over 0.2 and 3.5 SD of the protein, either way, in both replicates (recomputed)).
Method in brief: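 Aliquots of K562 cells (2×10^6 cells/mL) treated with 10 μM compound for 30 min were heated for 3 min over 48°C-58°C. After pooling and extraction in PBS with 0.5% NP-40 at 4°C, soluble protein from a 21,000xg, 90 min spin was quantified by TMTpro 16plex LC-MS/MS with channel sums equalised. Thermal stability is expressed against control samples, from duplicates, as a log2 fold change.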

UniProt P08236, sequence (P08236 whole entry, looked up): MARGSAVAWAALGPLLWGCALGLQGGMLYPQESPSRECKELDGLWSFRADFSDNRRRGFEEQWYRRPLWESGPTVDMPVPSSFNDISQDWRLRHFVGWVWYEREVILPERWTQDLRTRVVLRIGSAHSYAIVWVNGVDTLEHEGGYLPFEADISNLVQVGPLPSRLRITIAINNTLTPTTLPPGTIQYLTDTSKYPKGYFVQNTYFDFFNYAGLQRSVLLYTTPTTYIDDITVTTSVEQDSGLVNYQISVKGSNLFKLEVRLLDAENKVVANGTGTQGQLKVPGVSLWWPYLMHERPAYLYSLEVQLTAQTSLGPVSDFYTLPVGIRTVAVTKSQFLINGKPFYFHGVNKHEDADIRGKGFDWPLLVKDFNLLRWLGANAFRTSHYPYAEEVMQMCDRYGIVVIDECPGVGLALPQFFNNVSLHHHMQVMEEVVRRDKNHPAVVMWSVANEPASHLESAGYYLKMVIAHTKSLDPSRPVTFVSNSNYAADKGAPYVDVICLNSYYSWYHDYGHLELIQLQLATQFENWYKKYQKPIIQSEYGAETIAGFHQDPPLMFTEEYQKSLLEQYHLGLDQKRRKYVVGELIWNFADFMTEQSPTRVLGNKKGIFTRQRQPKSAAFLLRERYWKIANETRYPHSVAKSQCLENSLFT
UniProt O75146, sequence (O75146 whole entry, looked up): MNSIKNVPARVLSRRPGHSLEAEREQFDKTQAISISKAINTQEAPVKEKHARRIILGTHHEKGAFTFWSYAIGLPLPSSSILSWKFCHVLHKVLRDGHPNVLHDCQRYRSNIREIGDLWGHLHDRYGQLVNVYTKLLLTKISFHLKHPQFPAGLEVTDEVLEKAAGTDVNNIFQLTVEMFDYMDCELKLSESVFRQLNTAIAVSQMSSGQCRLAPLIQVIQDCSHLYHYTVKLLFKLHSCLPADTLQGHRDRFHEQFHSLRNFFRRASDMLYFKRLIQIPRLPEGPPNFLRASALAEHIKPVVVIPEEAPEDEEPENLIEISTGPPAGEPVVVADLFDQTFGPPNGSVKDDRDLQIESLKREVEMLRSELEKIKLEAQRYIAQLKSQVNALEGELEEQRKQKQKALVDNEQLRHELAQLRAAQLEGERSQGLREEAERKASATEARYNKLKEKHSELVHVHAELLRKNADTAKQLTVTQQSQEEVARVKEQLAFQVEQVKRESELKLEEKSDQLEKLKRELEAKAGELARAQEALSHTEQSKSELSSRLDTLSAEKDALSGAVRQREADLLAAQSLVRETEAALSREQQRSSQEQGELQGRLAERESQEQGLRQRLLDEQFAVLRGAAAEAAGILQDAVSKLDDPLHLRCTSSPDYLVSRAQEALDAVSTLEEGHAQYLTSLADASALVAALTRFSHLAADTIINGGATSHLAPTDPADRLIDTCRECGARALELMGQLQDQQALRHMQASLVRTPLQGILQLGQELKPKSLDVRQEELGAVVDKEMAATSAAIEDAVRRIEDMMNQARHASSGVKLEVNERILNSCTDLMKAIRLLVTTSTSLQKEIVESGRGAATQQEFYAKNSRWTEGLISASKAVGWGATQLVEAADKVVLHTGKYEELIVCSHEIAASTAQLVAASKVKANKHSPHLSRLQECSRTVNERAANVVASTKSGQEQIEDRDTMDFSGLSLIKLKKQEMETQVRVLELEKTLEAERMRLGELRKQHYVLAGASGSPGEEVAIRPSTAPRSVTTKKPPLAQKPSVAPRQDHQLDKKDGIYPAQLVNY
UniProt Q13907, sequence (Q13907 whole entry, looked up): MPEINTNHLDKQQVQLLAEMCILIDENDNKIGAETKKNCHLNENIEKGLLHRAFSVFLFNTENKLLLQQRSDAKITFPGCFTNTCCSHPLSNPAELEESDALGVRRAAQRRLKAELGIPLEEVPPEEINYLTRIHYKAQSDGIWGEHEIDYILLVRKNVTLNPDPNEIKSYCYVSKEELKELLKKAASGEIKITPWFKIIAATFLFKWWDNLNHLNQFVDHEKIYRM
UniProt P07686, sequence (P07686 whole entry, looked up): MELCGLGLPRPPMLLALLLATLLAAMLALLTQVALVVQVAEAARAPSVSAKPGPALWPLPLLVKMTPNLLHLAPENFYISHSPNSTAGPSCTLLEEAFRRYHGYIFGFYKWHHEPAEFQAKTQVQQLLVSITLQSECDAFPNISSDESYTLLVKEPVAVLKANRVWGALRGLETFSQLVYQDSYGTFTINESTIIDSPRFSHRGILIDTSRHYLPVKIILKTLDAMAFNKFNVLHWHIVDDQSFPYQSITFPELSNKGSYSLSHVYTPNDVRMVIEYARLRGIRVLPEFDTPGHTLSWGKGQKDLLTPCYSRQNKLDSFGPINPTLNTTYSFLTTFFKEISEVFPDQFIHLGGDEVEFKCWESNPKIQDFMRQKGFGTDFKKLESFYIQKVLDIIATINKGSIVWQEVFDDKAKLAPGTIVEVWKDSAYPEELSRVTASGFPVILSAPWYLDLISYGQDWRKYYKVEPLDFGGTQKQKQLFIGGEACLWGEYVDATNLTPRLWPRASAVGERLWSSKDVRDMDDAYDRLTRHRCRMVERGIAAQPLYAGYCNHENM
UniProt Q9UKN8, sequence (Q9UKN8 whole entry, looked up): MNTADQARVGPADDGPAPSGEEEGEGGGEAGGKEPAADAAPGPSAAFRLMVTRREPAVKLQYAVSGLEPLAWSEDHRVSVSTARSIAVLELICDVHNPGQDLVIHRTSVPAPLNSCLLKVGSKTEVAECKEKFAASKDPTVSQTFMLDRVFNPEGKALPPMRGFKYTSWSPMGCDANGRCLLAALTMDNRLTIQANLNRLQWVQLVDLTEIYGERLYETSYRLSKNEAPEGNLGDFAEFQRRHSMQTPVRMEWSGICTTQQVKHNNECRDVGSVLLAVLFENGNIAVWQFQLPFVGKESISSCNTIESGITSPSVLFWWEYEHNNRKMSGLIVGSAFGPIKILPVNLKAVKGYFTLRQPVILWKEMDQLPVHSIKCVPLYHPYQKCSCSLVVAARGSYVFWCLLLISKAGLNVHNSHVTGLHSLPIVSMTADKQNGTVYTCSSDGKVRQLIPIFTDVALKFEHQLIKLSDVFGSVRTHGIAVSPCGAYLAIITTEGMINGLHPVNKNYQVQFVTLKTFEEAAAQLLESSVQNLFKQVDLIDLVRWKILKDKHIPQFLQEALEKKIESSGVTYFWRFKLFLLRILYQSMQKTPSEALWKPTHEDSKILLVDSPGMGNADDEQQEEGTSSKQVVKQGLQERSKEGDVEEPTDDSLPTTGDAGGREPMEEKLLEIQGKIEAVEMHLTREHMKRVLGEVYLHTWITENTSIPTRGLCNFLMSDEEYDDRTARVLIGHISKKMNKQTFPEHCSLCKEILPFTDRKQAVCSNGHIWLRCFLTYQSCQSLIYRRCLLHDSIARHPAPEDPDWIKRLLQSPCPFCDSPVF
UniProt P14324, sequence (P14324 whole entry, looked up): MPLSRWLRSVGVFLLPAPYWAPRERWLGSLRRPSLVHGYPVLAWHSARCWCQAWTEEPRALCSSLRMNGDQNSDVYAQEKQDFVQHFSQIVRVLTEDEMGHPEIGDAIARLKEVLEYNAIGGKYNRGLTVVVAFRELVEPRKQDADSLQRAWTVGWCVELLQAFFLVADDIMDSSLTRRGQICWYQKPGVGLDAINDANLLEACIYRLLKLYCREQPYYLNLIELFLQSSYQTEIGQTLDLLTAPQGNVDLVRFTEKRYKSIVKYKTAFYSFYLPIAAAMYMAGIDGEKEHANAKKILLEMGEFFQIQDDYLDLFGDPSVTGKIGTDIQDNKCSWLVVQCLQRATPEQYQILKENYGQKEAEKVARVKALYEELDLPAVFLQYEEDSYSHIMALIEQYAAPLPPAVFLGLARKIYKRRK
UniProt Q9UQC2, sequence (Q9UQC2 whole entry, looked up): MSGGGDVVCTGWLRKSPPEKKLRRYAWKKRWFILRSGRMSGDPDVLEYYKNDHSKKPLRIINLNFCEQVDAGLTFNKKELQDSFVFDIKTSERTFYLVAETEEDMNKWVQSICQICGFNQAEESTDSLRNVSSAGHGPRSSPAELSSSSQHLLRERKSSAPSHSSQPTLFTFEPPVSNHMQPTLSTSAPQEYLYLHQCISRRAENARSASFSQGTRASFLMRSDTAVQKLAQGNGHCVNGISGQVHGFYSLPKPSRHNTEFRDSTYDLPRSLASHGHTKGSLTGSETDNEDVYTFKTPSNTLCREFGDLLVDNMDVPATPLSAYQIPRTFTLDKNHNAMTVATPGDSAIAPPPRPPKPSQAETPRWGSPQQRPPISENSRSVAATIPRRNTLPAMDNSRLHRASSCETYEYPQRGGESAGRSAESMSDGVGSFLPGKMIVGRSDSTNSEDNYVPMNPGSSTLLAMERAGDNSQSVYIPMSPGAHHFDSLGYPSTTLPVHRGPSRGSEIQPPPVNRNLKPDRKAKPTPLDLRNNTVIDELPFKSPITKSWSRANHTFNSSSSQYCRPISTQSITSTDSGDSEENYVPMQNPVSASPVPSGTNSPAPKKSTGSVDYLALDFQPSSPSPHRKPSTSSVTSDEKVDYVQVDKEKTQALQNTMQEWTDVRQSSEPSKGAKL
UniProt P50213, sequence (P50213 whole entry, looked up): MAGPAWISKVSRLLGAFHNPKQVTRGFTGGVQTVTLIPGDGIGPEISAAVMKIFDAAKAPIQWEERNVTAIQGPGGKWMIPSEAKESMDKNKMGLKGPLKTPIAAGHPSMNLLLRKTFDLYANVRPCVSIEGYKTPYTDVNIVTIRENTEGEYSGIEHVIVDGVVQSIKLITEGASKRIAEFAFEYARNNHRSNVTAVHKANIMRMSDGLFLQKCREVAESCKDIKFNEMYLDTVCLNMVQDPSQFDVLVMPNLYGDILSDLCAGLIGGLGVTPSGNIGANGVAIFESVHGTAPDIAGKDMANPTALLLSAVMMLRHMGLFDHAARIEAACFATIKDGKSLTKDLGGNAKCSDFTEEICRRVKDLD
UniProt Q00688, sequence (Q00688 whole entry, looked up): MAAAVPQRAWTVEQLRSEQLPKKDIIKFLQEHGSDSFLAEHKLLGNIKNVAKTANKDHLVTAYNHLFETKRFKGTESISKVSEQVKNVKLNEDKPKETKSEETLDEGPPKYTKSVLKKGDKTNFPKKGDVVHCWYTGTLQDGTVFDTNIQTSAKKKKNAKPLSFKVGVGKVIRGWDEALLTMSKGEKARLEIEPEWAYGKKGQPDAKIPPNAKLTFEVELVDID

log2 fold change, inactive:
GTF3C4 (UniProt Q9UKN8) 0.059, HEATR5B (UniProt Q9P2D3) -0.019, IDI1 isoform 2 (UniProt Q13907) 0.057, HP1BP3 (UniProt Q5SSJ5) -0.011, GSK3A (UniProt P49840) -0.006, GNAI3 (UniProt P08754) -0.023, GUSB (UniProt P08236) 0.006, GEMIN5 (UniProt Q8TEQ6) 0.016, FASTKD1 (UniProt Q53R41) -0.253, GNAS (UniProt Q5JWF2) -0.026, GOLGB1 isoform 2 (UniProt Q14789) 0.211, HEXB (UniProt P07686) 0.012, H2AFX (UniProt P16104) 0.073, GCDH (UniProt Q92947) -0.107, FIS1 (UniProt Q9Y3D6) 0.079, FKBP3 (UniProt Q00688) 0.004, FBXO7 (UniProt Q9Y3I1) -0.018, HIP1R (UniProt O75146) -0.008, IDH3A (UniProt P50213) -0.029, HMGB3 (UniProt O15347) 0.029, FBL (UniProt P22087) -0.043, GAB2 (UniProt Q9UQC2) -0.34, FDPS (UniProt P14324) -0.193
